Measurements as given in PubChem BioAssay AID1159580 (chemical genetic matrix, 2015).
Out of some 5,500 compounds screened, about 2,000 (36%) were called active. About 18% were inconclusive and are not listed. No stated cut-off is given here; in the data, active means normalized growth mostly below about 0.91 (no sharp cut-off); inconclusive means no clear call, values can overlap the other calls; inactive means mostly above about 0.92. The list shows a part of the results.

Assay: chemical genetic growth profiling, strain panel (AID 1159580);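 further: tested at 20 µM; growth read once vehicle control cultures reached saturation at 30 °C; 1 = growth at the plate median or of vehicle wells; lower values mean less growth of the strain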
Settings: S. cerevisiae deletion strains, growth OD

Measured: normalized growth

CN[C@@H]1[C@@H](O)C(OC2[C@@H](N)C[C@@H](N)[C@H](O[C@H]3O[C@H](C(C)O)[C@@H](O)[C@H](O)[C@H]3N)[C@H]2O)OC[C@]1(C)O (stereo not given in full)
inactive: locus YAL021C, strain ccr4, hits give low values 0.963 | locus YAL026C, strain drs2, hits give low values 0.984 | locus YAL030W, strain snc1, hits give low values 0.986 | locus YBL061C, strain skt5, hits give low values 0.978 | locus YBR009C, strain hhf1, hits give low values 0.989 | locus YBR023C, strain chs3, hits give low values 0.973 | locus YBR171W, strain sec66, hits give low values 0.968 | locus YBR231C, strain swc5, hits give low values 0.991 | locus YBR279W, strain paf1, hits give low values 0.981 | locus YCL011C, strain gbp2, hits give low values 0.969 | locus YCL016C, strain dcc1, hits give low values 0.976 | locus YCL061C, strain MRC1, hits give low values 0.985 | locus YCL069W, strain vba3, hits give low values 0.966 | locus YCR088W, strain abp1, hits give low values 0.978 | locus YDL005C, strain med2, hits give low values 0.967 | locus YDL040C, strain nat1, hits give low values 0.997 | locus YDR001C, strain nth1, hits give low values 0.982 | locus YDR069C, strain doa4, hits give low values 0.969 | locus YDR137W, strain rgp1, hits give low values 1.02 | locus YDR159W, strain sac3, hits give low values 0.969 | locus YDR195W, strain ref2 0.973 | locus YDR297W, strain sur2, hits give low values 0.979 | locus YDR334W, strain swr1, hits give low values 0.967 | locus YDR335W, strain msn5, hits give low values 0.979 | locus YDR392W, strain spt3, hits give low values 0.938 | locus YEL003W, strain gim4, hits give low values 0.982 | locus YEL037C, strain rad23, hits give low values 0.977 | locus YEL061C, strain CIN8 (second series), hits give low values 0.985 | locus YER015W, strain faa2, hits give low values 0.964 | locus YER016W, strain bim1, hits give low values 0.981 | locus YER111C, strain swi4, hits give low values 0.977 | locus YER155C, strain BEM2 (second series), hits give low values 0.966 | locus YFR010W, strain ubp6, hits give low values 0.971 | locus YGL167C, strain pmr1, hits give low values 0.977 | locus YGL173C, strain kem1, hits give low values 0.96 | locus YGL227W, strain vid30, hits give low values 0.98 | locus YGL240W, strain doc1, hits give low values 0.977 | locus YGL253W, strain hxk2, hits give low values 0.963 | locus YHR013C, strain ard1, hits give low values 0.976 | locus YHR027C, strain rpn1, hits give low values 0.977 | locus YHR030C, strain SLT2, hits give low values 1.05 | locus YHR079C, strain IRE1, hits give low values 1.05 | locus YHR142W, strain chs7, hits give low values 0.966 | locus YJL092W, strain hpr5, hits give low values 0.96 | locus YJL095W, strain BCK1 (second series), hits give low values 0.966 | locus YJL095W, strain BCK1, hits give low values 0.989 | locus YJL115W, strain asf1, hits give low values 0.984 | locus YJL129C, strain trk1, hits give low values 0.97 | locus YJL154C, strain vps35, hits give low values 0.976 | locus YJL164C, strain tpk1, hits give low values 0.984 | locus YJL166W, strain qcr8, hits give low values 0.982 | locus YJL187C, strain SWE1, hits give low values 0.988 | locus YJR066W, strain TOR1, hits give low values 0.995 | locus YKL160W, strain elf1, hits give low values 0.988 | locus YKR026C, strain gcn3, hits give low values 0.979 | locus YKR091W, strain srl3, hits give low values 0.971 | locus YLL001W, strain dnm1, hits give low values 0.988 | locus YLL026W, hits give low values 0.971 | locus YLL041C, strain sdh2, hits give low values 0.976 | locus YLR027C, strain aat2, hits give low values 0.973 | locus YLR113W, strain HOG1, hits give low values 0.995 | locus YLR221C, strain rsa3, hits give low values 0.974 | locus YLR258W, strain gsy2, hits give low values 0.969 | locus YLR262C, strain YPT6 (second series), hits give low values 1.02 | locus YLR320W, strain mms22, hits give low values 0.976 | locus YLR342W, strain FKS1, hits give low values 0.972 | locus YLR357W, strain rsc2, hits give low values 0.977 | locus YLR370C, strain arc18, hits give low values 0.962 | locus YLR384C, strain iki3, hits give low values 0.958 | locus YML120C, strain ndi1, hits give low values 0.981 | locus YMR058W, strain fet3, hits give low values 0.985 | locus YMR125W, strain sto1, hits give low values 0.975 | locus YMR129W, hits give low values 0.989 | locus YMR205C, strain PFK2, hits give low values 1.01 | locus YMR231W, strain pep5, hits give low values 0.965 | locus YNL071W, strain lat1, hits give low values 0.975 | locus YNL183C, strain NPR1, hits give low values 0.942 | locus YNL209W, strain ssb2, hits give low values 0.994 | locus YNL248C, strain rpa49, hits give low values 0.987 | locus YNL322C, strain KRE1 (second series), hits give low values 0.967 | locus YNR049C, strain mso1, hits give low values 0.979 | locus YOR001W, strain rrp6, hits give low values 0.969 | locus YOR070C, strain gyp1, hits give low values 0.974 | locus YOR080W, strain dia2, hits give low values 0.975 | locus YOR083W, strain WHI5, hits give low values 0.976 | locus YOR106W, strain vam3, hits give low values 0.964 | locus YOR231W, strain MKK1, hits give low values 1.04 | locus YOR265W, strain rbl2, hits give low values 0.983 | locus YOR270C, strain vph1, hits give low values 0.981 | locus YOR290C, strain snf2, hits give low values 0.954 | locus YPL051W, strain arl3, hits give low values 0.983 | locus YPL078C, strain atp4, hits give low values 0.995 | locus YPL106C, strain sse1, hits give low values 0.988 | locus YPL240C, strain hsp82, hits give low values 0.977 | locus YPL256C, strain CLN2, hits give low values 1.02
